92 compounds from PubChem BioAssay AID624037 (The Scripps Research Institute Molecular Screening Center, 2012) can be followed below.

SMILES strings stand for the structures. Screen size: about 360,000 compounds; about 700 (0.19%) were called active.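 Rule for the calls: active = activation above the run's mean over test compounds plus 3 SD (cut at about 23% in these data); inactive = the rest.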 Only a selection was taken, and actives are over-represented in it overall.

Sequence of Muscarinic acetylcholine receptor M5 (Homo sapiens) (P08912 whole entry, looked up): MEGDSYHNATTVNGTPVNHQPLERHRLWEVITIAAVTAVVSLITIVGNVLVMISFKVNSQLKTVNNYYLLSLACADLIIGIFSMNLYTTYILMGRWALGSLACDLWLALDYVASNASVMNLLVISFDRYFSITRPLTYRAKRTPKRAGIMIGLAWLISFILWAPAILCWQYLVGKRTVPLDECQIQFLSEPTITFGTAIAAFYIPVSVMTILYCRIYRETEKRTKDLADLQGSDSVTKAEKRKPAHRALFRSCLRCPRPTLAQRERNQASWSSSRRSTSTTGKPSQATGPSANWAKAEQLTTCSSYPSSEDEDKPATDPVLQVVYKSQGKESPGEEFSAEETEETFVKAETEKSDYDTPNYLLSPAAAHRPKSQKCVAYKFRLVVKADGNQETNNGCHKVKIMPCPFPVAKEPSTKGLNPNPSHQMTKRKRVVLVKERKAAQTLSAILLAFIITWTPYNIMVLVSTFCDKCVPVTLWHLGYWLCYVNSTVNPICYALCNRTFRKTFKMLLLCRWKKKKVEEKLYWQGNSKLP

The assay addresses Muscarinic acetylcholine receptor M5 (Homo sapiens) (UniProt P08912). The experiment in a line: human M5 muscarinic receptor agonists, primary screen, CHO-K1 cells, Fluo-8 calcium fluorescence (AID 624037).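 Note: signal is peak over basal fluorescence ratio across the kinetic read.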 To be noted: CHO-K1 hM5 cells, at 3 µM, hits give high values, 0% DMSO wells, 100% maximal acetylcholine response.
As to `CC(=O)Nc1ccc(S(=O)(=O)N(C)c2ccc(OCC(=O)OCC(=O)N3CCCCC3)cc2)cc1`, the activation was 0.4% (inactive).
`CNC(=O)C1CN(C(=O)c2cccc(S(=O)(=O)N3CCc4ccccc43)c2)c2ccccc2O1` (configuration not stated): the activation is 2.34% (inactive).
To `Cc1ccsc1C(=O)NNC(=O)COc1ccc(Br)cc1` belongs 2.78% (inactive); to `CCOC(=O)[C@]12CCCC=C1N(CCC1=CCCCC1)C(=O)[C@H](CC(=O)N1CCCCC1)C2`, 2.91% (inactive); to `O=C(NCC12CC3CC(C1)CC(CNC(=O)N1CCCC1)(C3)C2)N1CCCC1`, 2.96% (inactive).
As for `CC(C)CCN1CCN(Cc2cn[nH]c2C2CCCCC2)CC1CCO` (configuration not stated), the activation is -10.3% (inactive).
On to `O=C(Cn1cc(C(=O)C2CC2)c2ccccc21)Nc1ccccc1Cl`, for which the activation was 1.64% (inactive).
As for `CCc1ccc(NC(=O)C(C)OC(=O)/C=C/c2cccc([N+](=O)[O-])c2)cc1` (configuration not stated), the activation was -0.62% (inactive).
Turning to `O=C(Cc1c(Cl)cccc1Cl)NC1CC1`, the activation was -4.03% (inactive).
To `COc1ccc(OC)c(CN2C(=O)CCC2(C)c2nnnn2Cc2ccccc2)c1` (configuration not stated) belongs 2.06% (inactive); to `CN(Cc1ccccc1)C(=O)COC(=O)/C=C/c1ccc2c(c1)OCO2`, 0.5% (inactive); to `Cc1ccccc1N(C(=O)Cc1cccs1)C(C(=O)NC1CCCCC1)c1cn(C)nc1C` (configuration not stated), -1.99% (inactive).
For the compound `CC(=O)Oc1ccc(Cn2c(C)c(C(=O)NCc3ccc(C#N)cc3)sc2=O)cc1`, the activation is 47.2% (active).
`O=C(Cn1nc(Cc2cccnc2)c2ccccc2c1=O)NCC1CCCO1` (configuration not stated): the activation is 1.65% (inactive).
For `O=C(CN(C(=O)CCC(=O)Nc1nccs1)c1ccc(F)cc1)NCc1ccc2c(c1)OCO2`, the activation is -1.79% (inactive).
The result for `Cc1cc(NC(=O)Nc2ccccc2[N+](=O)[O-])no1` reads -2.19% (inactive).
For the compound `COc1ccc(N2C(=O)C3C(C2=O)C(C(=O)c2ccccc2)N2CCCC32)cc1` (configuration not stated), the activation is 1.81% (inactive).
As to `CCCCC(=O)Nc1ccc2c(c1)C(=O)NC2=O`, the activation was -1.75% (inactive).
For the compound `Cn1c(=O)[nH]c(=O)c2c1[nH]c(=S)n2Cc1ccccc1`, the activation is -2.82% (inactive).
For `CCCC(C)C(=O)Nc1ccc(NC(C)=O)cc1` (configuration not stated), the activation was 0.87% (inactive).
Take `CC(=O)OCCC(C)C`: the activation is 1.99% (inactive).
`O=C(CCN1C(=O)[C@H]2CC=CC[C@H]2C1=O)NCc1nc(-c2ccccc2)no1`: the activation is 0.28% (inactive).
As for `Clc1ccc(C2=CSC3=Nc4cccc5cccc(c45)N23)cc1`, the activation is -0.82% (inactive).
Consider `N#CC1(Nc2ccc(-c3ccc(Cl)cc3)cc2)CCCC1`, for which the activation was -3.18% (inactive).
On to `Cc1ccc(S(=O)(=O)N2CCCC2CO)cc1` (configuration not stated), for which the activation was 1.95% (inactive).
`N#CC1(NC(=O)COC(=O)CCN=C2NS(=O)(=O)c3ccccc32)CCCCC1`: the activation is -5.2% (inactive).
`CC1=CC=CN2C1=NC(=O)CC2(C)C(=O)N(CC(=O)NC1CCCC1)c1ccccc1C` (configuration not stated): the activation is 0.83% (inactive).
The result for `C=CCC(NC(=O)Cc1ccccc1)C(=O)NCCC` (configuration not stated) reads 1.37% (inactive).
Take `O=C(Cn1nc(Cc2cccnc2)c2ccccc2c1=O)NCC1COc2ccccc2O1` (configuration not stated): the activation was 1.51% (inactive).
On to `Nc1c(C(=O)c2cccs2)sc2nsc(SCCN3CCCCC3)c12`, for which the activation was 121% (active).
Consider `CC(=O)C[C@@H]1OC[C@H](CO)N1S(=O)(=O)c1ccc(C)cc1`, for which the activation is 4.39% (inactive).
`O=C1C(Sc2cccc(F)c2)=C[C@@]2(O)CC[C@@H](O)[C@]1(Sc1cccc(F)c1)[C@H]2O`: the activation was -1.89% (inactive).
Consider `O=[N+]([O-])c1cc(C(F)(F)F)ccc1NCCc1ccncc1`, for which the activation was -2.99% (inactive).
With `COc1cc(NC(=S)NCCSc2ccc(C)cc2)cc(OC)c1`, the activation is 0.65% (inactive).
`CN(C)/C=C/C(=O)c1cnc2sccn2c1=O`: the activation was -2.29% (inactive).
On to `Nc1ccc2c(c1)C(=Cc1cccnc1)c1ccccc1-2`, for which the activation is -7.37% (inactive).
Consider `Cc1ccc(NC(=O)C(C)c2cccc(C(=O)c3ccccc3)c2)cc1` (configuration not stated), for which the activation is 5.38% (inactive).
To `COc1ccc(CCNC(=S)N2CCN(S(=O)(=O)c3ccc(F)cc3)CC2)cc1` belongs -3.34% (inactive); to `CCN(CC)CCCNC(=O)c1ccc2c(=O)n(Cc3ccc4c(c3)OCO4)c(=S)[nH]c2c1`, -16.7% (inactive).
In the case of `Nc1ccc2nc3c(=O)[nH]c(=S)[nH]c3nc2c1`, the activation is 13.3% (inactive).
The result for `O=C1/C(=C/c2ccc3c(c2)OCO3)Oc2cc(OCC(=O)N3CC(O)C[C@H]3C(=O)O)ccc21` (some centres not stated) reads 0.73% (inactive); that for `CC/C(=N\NC(=O)c1c(C)nc2ccccn12)c1ccc(Cl)cc1`, -4.55% (inactive).
The result for `Cc1cc2nc3c(=O)n(Cc4ccccc4)c(=O)[nH]c3nc2cc1N` reads 86.1% (active); that for `O=C(Nc1cccc(Cl)c1)c1cc(S(=O)(=O)N2CCCCC2)c[nH]1`, 4.63% (inactive).
Consider `CCOC(=O)N1CCN(C(=O)C[C@@H]2C[C@@]3(C(=O)OC)CCCCC=C3N(CCC3=CCCCC3)C2=O)CC1`, for which the activation was 24% (active).
With `CC(=O)OC(C)C[N+](C)(C)C` (configuration not stated), the activation was 99.8% (active).
In the case of `Cc1cccc(C)c1-n1nnnc1C1(C)CCC(=O)N1CCOc1ccccc1` (configuration not stated), the activation was 4.47% (inactive).
The result for `Cc1ccc(C)c(NC(=O)c2ccc(OC(=O)c3ccco3)cc2)c1` reads -2.18% (inactive); that for `C[C@H]1COC(=O)[C@H](CC(=O)OC(C)(C)C)C/C=C\C[C@@H](CC(=O)N[C@H](CO)Cc2ccccc2)C(=O)N1`, 0.74% (inactive).
On to `CN(C)c1cc(N)c2ccccc2n1` (tested in a mixture with another compound), for which the activation was -6.58% (inactive).
For the compound `CCC(=O)c1ccc(OCC(=O)N(CC)CC2COc3ccccc3O2)cc1` (configuration not stated), the activation is -1.18% (inactive).
On to `O=C(O)c1ccc2c(=O)n3c(nc2c1)/C(=C/c1ccc(OC(F)F)cc1OC(F)F)CC3`, for which the activation is -3.87% (inactive).
Regarding `COC(=O)[C@]12CCCCC=C1N(CCC1=CCCCC1)C(=O)[C@H](CC(=O)N1CCSCC1)C2`, the activation was 0.77% (inactive).
To `CCOC(=O)CNc1nc2ccccc2n2c(C)nnc12` belongs 1.28% (inactive); to `CCCCC(=O)N1CC2(C)CN(C(=O)CCCC)CC(C)(C1)C2=O`, 1.44% (inactive).
The result for `Cc1ccsc1C1C(C#N)=C(N)OC2=C1C(=O)CC(C)(C)C2` (configuration not stated) reads -3.66% (inactive); that for `CC(=O)Nc1cccc(-c2cc3nc(NCc4cccnc4)n(C)c(=O)c3s2)c1`, 0.81% (inactive).
For the compound `Cc1ccc(Cn2c(C)c(C(=O)NCc3ccccc3C(F)(F)F)sc2=O)cc1`, the activation was -2.26% (inactive).
For the compound `Cc1ccccc1N/C(SCc1ccc(Cl)cc1)=C(/C#N)C(N)=O`, the activation is -7.05% (inactive).
Regarding `CC1=CC2=NC(=O)/C(=C/c3coc4ccccc4c3=O)C(=N)N2O1`, the activation is 38.9% (active).
As to `CCc1sc(C(=O)N2CCN(CC(=O)Nc3cccc(F)c3)CC2)cc1C`, the activation was -3.37% (inactive).
As for `Cc1nn(C)cc1N1C(=O)c2cccc3c(N)ccc(c23)C1=O`, the activation is 91.9% (active).
With `O=C(O)c1ccn(COc2ccc(Br)cc2)n1`, the activation was -0.71% (inactive).
As for `COC(=O)c1sccc1-n1cccc1C(=O)C(=O)N1CCCCC1`, the activation is -2.31% (inactive).
Take `COc1cc(/C=C2/SC(=S)N(Cc3ccccc3)C2=O)cc(OC)c1O`: the activation was 24.1% (active).
The result for `Cc1ccc(C)c(NS(=O)(=O)c2ccc(OCC(=O)NCc3cccnc3)cc2)c1` reads -1.65% (inactive).
As to `Cc1nccn1CCCNC(=O)CC1C(=O)NCCN1Cc1ccc(Cl)c(F)c1` (configuration not stated), the activation is -2.66% (inactive).
Turning to `Cc1cccc(N=C2NC(=O)CS2)c1C`, the activation is 2.4% (inactive).
Turning to `Cc1ccc2c(c1)C(O)(CC(=O)c1cccc(-n3cccc3)c1)C(=O)N2` (configuration not stated), the activation is 3.01% (inactive).
To `COc1cccc(C(=O)NNC(=O)/C=C/c2ccccc2)c1` belongs -2.95% (inactive); to `C=CC[n+]1c(-c2ccc(C)cc2)csc1NNC(=O)Nc1ccccc1`, 0.82% (inactive); to `Cc1cc(OCC(=O)N(C)c2c(N)n(Cc3ccccc3)c(=O)[nH]c2=O)c(C(C)C)cc1Cl`, -1.72% (inactive).
For `CC(NC(=O)c1ccco1)c1ccc2c(c1)OCO2` (configuration not stated), the activation was -1.73% (inactive).
For the compound `CCn1c(CNc2ccc(OC)cc2)nnc1SCC(=O)c1ccc(OC)cc1`, the activation is -9.07% (inactive).
The result for `COc1cc(=O)[nH]c(=O)n1C(=O)Cc1ccccc1` reads -1.68% (inactive).
For `CCn1c(C(C)C)n[nH]c1=S`, the activation is 1.36% (inactive).
The result for `COc1ccc(COC(=O)c2ccc(Cl)c(S(=O)(=O)N3CCOCC3)c2)cc1F` reads -0.05% (inactive); that for `CCCCOC(=O)Nc1nccs1`, 1.28% (inactive); that for `CC(C)(C)N(Cc1ccccc1)C(=O)c1ccncc1`, -0.8% (inactive).
On to `O=C(Cc1ccc(Cl)cc1)NC(=S)Nc1ccccc1O`, for which the activation was 75.2% (active).
`CCOc1ccc(Cn2nnc(C(=O)NCc3ccccc3)c2N)cc1`: the activation was 34.7% (active).
As to `O=C(NCCN=C1NS(=O)(=O)c2ccccc21)c1ccc(S(=O)(=O)N2CCOCC2)cc1`, the activation was -1.87% (inactive).
On to `O=C(/C=C/Nc1ccc(S(=O)(=O)Nc2cnc3ccccc3n2)cc1)c1cccnc1`, for which the activation is -3.4% (inactive).
As for `Cc1ccc(O)c(NC(=S)NC(=O)COc2ccc(Br)cc2)c1`, the activation was 31.2% (active).
`O=C(COC(=O)Cc1ccc(Br)cc1)Nc1ccc(N2CCOCC2)cc1`: the activation is 4.95% (inactive).
Consider `CN(C)c1ccc(/C=C2\NC(=S)N(Cc3ccccc3)C2=O)cc1`, for which the activation was 41.4% (active).
Turning to `CCCCC(=O)NNC(=S)NC(=O)C(c1ccccc1)c1ccccc1`, the activation is 76.2% (active).
The result for `Cc1occc1C(=O)NC1CCCN(Cc2ccc(CC(C)C)cc2)C1` (configuration not stated) reads -1.97% (inactive); that for `O=C1C(=O)N(c2ccccc2)c2ccccc21`, 15.5% (inactive).
For `CCC1(C(=O)c2ccccc2)C(c2cccc([N+](=O)[O-])c2)C1(C(=O)OC)C(=O)OC` (configuration not stated), the activation was -4.52% (inactive).
Regarding `COc1ccc(SCCN2CCN(CC(C)C)CCC2=O)cc1`, the activation is 1.8% (inactive).
Turning to `CCc1ccc(NC(=O)Cn2nnc(C(=O)NCc3ccc4c(c3)OCO4)c2N)cc1`, the activation is -3.78% (inactive).
